# In PubChem BioAssay AID1559 (National Center for Advancing Translational Sciences (NCATS), 2009):
# Records with an inconclusive call do not appear. The source made the active and inactive calls. The call rests on the fitted dose curve; in most records, active means well fitted curve in the direction sought with a large enough effect; inconclusive means small, poorly fitted or top-dose-only effect, or another doubt; inactive means no such curve, though single readings can be large or run the other way.
# Target: Microtubule-associated protein tau (Homo sapiens) (UniProt P10636)
# Sequence (P10636 561-689 P618L limits assumed): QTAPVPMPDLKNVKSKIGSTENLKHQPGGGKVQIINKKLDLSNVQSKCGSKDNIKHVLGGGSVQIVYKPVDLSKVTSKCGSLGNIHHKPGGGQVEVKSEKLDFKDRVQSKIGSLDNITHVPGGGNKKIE
# Test: Confirmation Concentration-Response Assay for Inhibitors of Tau Fibril Formation, Fluorescence Polarization
# Conditions: recombinant tau K18 P301L (four-repeat tau fragment) heparin fibrillization, Alexa594 FP; series mostly up to 57.1 µM; activity change, negative = inhibition: at the top concentration
# From the text: NIH Molecular Libraries Probe Production Network [MLPCN] NIH Chemical Genomics Center [NCGC] MLPCN Grant: X01 MH083262-01 Assay Provider: Carlo Ballatore, University of Pennsylvania NCGC Assay Overview: The microtubule-associated protein tau is an abundant protein in the axons of neurons that stabilizes microtubules. With its ability to modulate microtubule dynamics, tau contributes directly or indirectly, to key structural and regulatory cellular functions. Particularly important is the influence tau exerts on axonal transport, which allows signaling molecules, trophic factors and other essential cellular constituents to travel along the axons. Under pathological conditions, tau becomes sequestered into insoluble aggregates called neurofibrillary tangles. This phenomenon is believed to have pathological consequences by promoting axonal transport deficits that ultimately lead to synaptic dysfunction and neuronal loss. To identify inhibitors of tau aggregation, a heparin-induced tau fibril formation assay was used that employed a recombinantly expressed fragment of tau, K18 (Q242-E372), bearing a P301L mutation (Gustke et al. 1994; Hong et al. 1998). […] Gustke, N., B. Trinczek, et al. (1994). "Domains of tau protein and interactions with microtubules." Biochemistry 33(32): 9511-22. Hong, M., V. Zhukareva, et al. (1998). "Mutation-specific functional impairments in distinct tau isoforms of hereditary FTDP-17." Science 282(5395): 1914-7. Li, W. and V. M. Lee (2006). "Characterization of two VQIXXK motifs for tau fibrillization in vitro." Biochemistry 45(51): 15692-701. von Bergen, M., S. Barghorn, et al. (2001). "Mutations of tau protein in frontotemporal dementia promote aggregation of paired helical filaments by enhancing local beta-structure." J Biol Chem 276(51): 48165-74.
# For screening, 2 uL/well human K18 P301L (15 uM unlabeled and 0.24 uM Alexa 594-labeled tau final concentrations) in reagent buffer (100 mM sodium acetate pH 7) was dispensed into black solid 1536-well plates (Grenier) using a solenoid-based dispenser. Following transfer of 23 nL compound or DMSO vehicle by a pin tool, 2 uL/well heparin (20 uM final concentration) in reagent buffer was added and the plate centrifuged 15 s at 1000 RPM. Plates were incubated 6 hr at 37 C and then 1 uL/well ThT (30 uM final concentration) was added. After a 1 hr ambient incubation, the plates were read by an Envision (Perkin Elmer) to monitor Alexa 594 FP (555 nm excitation and 632 nm emission). Keywords: NIH Roadmap, MLPCN, MLI, MLSMR, NCGC, qHTS, tau, tauopathies, Alzheimer's disease, fibril, neurodegeneration, aggregation
SMILES,"activity change, negative = inhibition",Potency
CCOC(=O)N1CCN(C(=O)CN2C(=O)/C(=C\c3cccc(OC)c3)SC2=S)CC1,-18.3% (inactive),
CCOC(=O)c1nn(-c2ccccc2)c(=O)c2c(NC(=O)c3ccccc3)scc12,-5.82% (inactive),
CCN(CC)S(=O)(=O)c1cccc(NC(=O)Nc2cccc(C(F)(F)F)c2)c1,,2.82 µM (active)
NC[C@@H](O)c1ccc(O)c(O)c1,-5.2% [at 100 µM] (inactive),
COc1cccc(/C=C2/SC(=S)N(CC(=O)Nc3nnc(C)s3)C2=O)c1,-24.6% (inactive),
COC(=O)C1CCc2sc(N)c(C(=O)OCc3ccccc3)c21 (stereo not given),-11.9% (inactive),
COc1ncc(-c2ccccc2)cc1N,-4.28% (inactive),
Cn1sc(NC(=O)c2ccccc2)nc1=O,-3.96% (inactive),
COC(=O)CSc1nc2ccc(NC(=O)CSc3nnnn3Cc3ccccc3)cc2s1,-9.6% [at 100 µM] (inactive),
CCOC(=O)c1c(N)sc2c1CCOC2,-6.49% (inactive),
Cc1ccc(N(C)S(=O)(=O)c2nnc(NC(=O)C3CCCCC3)s2)cc1,-6% [at 100 µM] (inactive),
NCCc1ccc(O)c(O)c1,-3.85% [at 100 µM] (inactive),
O=C(O)CN1C(=O)/C(=C/c2ccc(-c3cccc(Cl)c3)o2)SC1=S,-8.8% [at 100 µM] (inactive),
Cc1ccc(NC(=O)N2CCN(c3ccccn3)CC2)cc1,-9.65% [at 100 µM] (inactive),
O=C(Cc1ccccc1)Nc1sc2c(c1C(=O)Nc1ccc(Cl)cc1)CCOC2,-15.8% (inactive),
CC(C)(C)c1ccc(NC(=O)N2CCN(c3ccc([N+](=O)[O-])cn3)CC2)cc1,-12.9% [at 100 µM] (inactive),
S=C1Cc2ccccc2N1,-9.54% (inactive),
O=C(Cc1ccccc1)Nc1sc2c(c1C(=O)Nc1ccc(Cl)cc1)CCCC2,0.795% (inactive),
O=C(NCCCO)Nc1ccc2nc(-c3ccco3)c(-c3ccco3)nc2c1,,7.94 µM (active)
Nc1ccc(-c2ccc3ccccc3n2)cc1,-5.65% [at 100 µM] (inactive),

SMILES,"activity change, negative = inhibition",Potency
O=C(Cc1ccccc1)Nc1sc2c(c1C(=O)Nc1ccc(Br)cc1)CCCC2,-13.5% (inactive),
N#Cc1cccc(NC(=O)c2ccc3c(c2)N(Cc2cccc(Cl)c2)C(=O)c2ccccc2S3(=O)=O)c1,-0.9% [at 100 µM] (inactive),
O=C(NCc1cccnc1)C1CCN(S(=O)(=O)c2cccs2)CC1,-5.75% [at 100 µM] (inactive),
CCOC(=O)c1c(N)sc2c1CN(C)CC2,-13.2% (inactive),
Cc1ccc(NC(=O)c2c(NC(=O)Cc3ccccc3)sc3c2CCCC3)cc1,-10.5% (inactive),
CC(=O)Nc1sc(C)c2cnn(-c3ccccc3)c(=O)c12,-5.35% (inactive),
CCOC(=O)c1nn(-c2ccccc2)c(=O)c(C#N)c1C,-3.79% (inactive),
O=C(Nc1cccc(-c2nc3ccccc3o2)c1)c1cc([N+](=O)[O-])ccc1N1CCOCC1,-3.1% [at 100 µM] (inactive),
COc1ccc(NC(=O)C2CCN(S(=O)(=O)c3c(C)noc3/C=C/c3cccs3)CC2)cc1Cl,-9.5% [at 100 µM] (inactive),
COc1ccc2oc(-c3ccc(NC(=O)c4ccc(N5CCOCC5)c([N+](=O)[O-])c4)cc3)nc2c1,-2.5% [at 100 µM] (inactive),
COc1c(Cl)cccc1NC(=O)c1c(NC(=O)Cc2ccccc2)sc2c1CCCC2,4.04% (inactive),
CCOC(=O)c1nn(-c2ccc(C)c(C)c2)c(=O)c2c(N)scc12,-29.4% (inactive),
Cc1ccc(NCc2cc3cc4c(cc3n(CC(=O)Nc3ccc(C)cc3)c2=O)OCCO4)cc1,-7.5% [at 100 µM] (inactive),
CN1CCc2sc(NC(=O)Cc3ccccc3)c(C(=O)Nc3ccc(Cl)cc3)c2C1,23% (inactive),
Cn1cc(Cl)c(C(=O)Nc2cccc(Cl)c2Cl)n1,-4.85% [at 100 µM] (inactive),
CCN(c1ccccc1)S(=O)(=O)c1nnc(NC(=O)C(C)(C)C)s1,-5.3% [at 100 µM] (inactive),
Cc1cc2c(N)cccc2nn1,,39.8 µM (active)
COC(=O)C1CCc2sc(NC(=O)Cc3ccccc3)c(C(=O)Nc3ccc(Cl)cc3)c21 (stereo not given),2.38% (inactive),
COc1ccc(OC)c(NC(=O)c2c(NCc3cccs3)sc3c2CCCC3)c1,10.3% (inactive),
COC(=O)c1c(NC(=O)C(C)(C)C)sc2c1C(C(=O)OC)CC2 (stereo not given),-2.5% [at 100 µM] (inactive),
